As usually defined, the inhibition is the change of the read-out against control, counted positive when it falls.

Among all 37,000 compounds or so, about 2,800 (7.6%) were called active. Inconclusive results (about 1%) are left out. Many of the other results were omitted from the sample, so actives are more common in it than they were. Values without a mark were called inactive. Rule as the data show it: active = inhibition above about 80%; inconclusive = no clear call, values can overlap the other calls; inactive = below that.

A short description of this assay: NOMO-1 AML cell viability reduction, primary screen, STK33 inhibitor project, CellTiter-Glo luminescence (AID 2330). Conditions: NOMO-1 AML viability, 72 h, active compounds read high, concentration not given here. Background: Cellular ATP, detected with luciferase, serves as a proxy for viable cell number.
For `CNC[C@H]1Oc2ccc(NS(=O)(=O)c3ccc(F)cc3)cc2CC(=O)N([C@H](C)CO)C[C@H]1C`, the inhibition is -15.6%.

For `CSC1=N/C(=C\C=C\c2cccs2)C(=O)S1`, the inhibition is 123% (active).

On to `CCOC(=O)c1nnn2c3ccccc3c(=O)n(C)c12`, for which the inhibition was -3.54%.

As to `COc1c(C)c2c(c(O)c1C/C=C(\C)CCC(=O)O)C(=O)OC2`, the inhibition was 139% (active).

On to `CC(C)NC(=O)Nc1ccc2c(c1)C(=O)N([C@H](C)CO)C[C@H](C)[C@@H](CN(C)S(C)(=O)=O)OCCCC[C@@H](C)O2`, for which the inhibition is 34%.

With `COc1ccc(CN(C)C[C@H]2Oc3c(NC(=O)C4CC4)cccc3C(=O)N([C@@H](C)CO)C[C@H]2C)cc1`, the inhibition was -16.6%.

In the case of `Cc1ccc(S(=O)(=O)N(C)C[C@H]2Oc3ccc(NC(=O)Nc4cccc5ccccc45)cc3CC(=O)N([C@H](C)CO)C[C@H]2C)cc1`, the inhibition is 23.8%.

In the case of `C[C@H]1CN([C@@H](C)CO)C(=O)Cc2cc(NC(=O)Nc3cccc4ccccc34)ccc2O[C@H]1CN(C)CC1CC1`, the inhibition was 26.7%.

As for `CC(C)=CC1C(C(=O)O)C1(C)C` (stereo not given), the inhibition is -10.7%.

Take `O=C(NCc1ccccn1)C(=O)Nc1cccc(Cl)c1Cl`: the inhibition is -11.7%.

Regarding `COc1ccc(S(=O)(=O)Nc2ccc3c(c2)CC(=O)N([C@@H](C)CO)C[C@@H](C)[C@@H](CN(C)Cc2ccc(C(=O)Nc4ccccc4N)cc2)O3)cc1`, the inhibition was 100% (active).

`COC(=O)c1c(NC(=O)c2cc(-c3ccccn3)nc3c(C)cc(C)cc23)sc(C)c1C`: the inhibition is 19.6%.

Regarding `O=[N+]([O-])c1cccc(NC(=S)Nc2nn(Cc3ccc(Cl)cc3Cl)cc2Cl)c1`, the inhibition was 111% (active).

With `C[C@H]1CN([C@@H](C)CO)C(=O)c2cc(NC(=O)Nc3ccccc3)ccc2O[C@@H]1CN(C)C(=O)Nc1ccccc1`, the inhibition is 6.27%.

For the compound `C[C@H](CO)N1C[C@H](C)[C@@H](CN(C)C(=O)Nc2ccccc2)Oc2c(NC(=O)CCCCCC(=O)Nc3ccccc3N)cccc2C1=O`, the inhibition was 21.7%.

Regarding `C[C@@H]1CN([C@H](C)CO)C(=O)c2cc(NC(=O)CCN3CCOCC3)ccc2O[C@H]1CN(C)Cc1ccc(Oc2ccccc2)cc1`, the inhibition is 5.92%.

For the compound `CCCN(Cc1cc2cccc(C)c2[nH]c1=O)S(C)(=O)=O`, the inhibition was 10.7%.

Regarding `C[C@@H]1CN([C@H](C)CO)C(=O)c2cccc(NC(=O)Nc3ccc(F)cc3)c2O[C@@H]1CN(C)Cc1ccc(C(F)(F)F)cc1`, the inhibition was 35.7%.

For the compound `S=c1cc(-c2ccccc2)oc(-c2ccccc2)c1`, the inhibition is 61.2%.

For `C[C@@H]1CN([C@H](C)CO)C(=O)c2cccc(NC(=O)C3CCOCC3)c2O[C@H]1CN(C)S(=O)(=O)c1ccc(Cl)cc1`, the inhibition was 7.24%.

Turning to `Oc1ccc(CN2CCCC2)c2cccnc12`, the inhibition was 141% (active).

Consider `C[C@@H]1CN([C@H](C)CO)C(=O)Cc2cc(NC(=O)Cc3ccccc3)ccc2O[C@@H]1CN(C)Cc1ccccc1`, for which the inhibition was -13.8%.

Turning to `C[C@@H]1CN([C@@H](C)CO)C(=O)c2cccc(NC(=O)Nc3ccc(F)cc3)c2O[C@@H]1CN(C)C(=O)Nc1ccccc1`, the inhibition was 35.8%.

Take `CCOc1c(S(=O)(=O)NCc2cccnc2)ccc(Cl)c1Cl`: the inhibition is -5.95%.

`C[C@H](CO)N1C[C@H](C)[C@H](CN(C)C)Oc2c(NC(=O)C3CCOCC3)cccc2C1=O`: the inhibition is -4.27%.

In the case of `C[C@@H]1CCCCO[C@H](CN(C)S(C)(=O)=O)[C@@H](C)CN([C@H](C)CO)C(=O)c2cc(NS(=O)(=O)c3ccc(Cl)cc3)ccc2O1`, the inhibition was 4.39%.

Regarding `Cc1ccc(S(=O)(=O)N(C)C[C@H]2Oc3ccc(NC(=O)CCCCCC(=O)Nc4ccccc4N)cc3C(=O)N([C@H](C)CO)C[C@H]2C)cc1`, the inhibition is 19.8%.

In the case of `COc1c2c(cc3occ(-c4ccc5c(c4)OCO5)c(=O)c13)OC(C)(C)C=C2`, the inhibition was 23.7%.

`Nc1nnc(SCC(=O)Nc2ccc(Cl)cc2O)s1`: the inhibition was 14.9%.

Take `C[C@H]1CN([C@@H](C)CO)C(=O)Cc2cc(NC(=O)Nc3ccc4c(c3)OCO4)ccc2O[C@H]1CN(C)Cc1ccc(C(=O)Nc2ccccc2N)cc1`: the inhibition was 127% (active).

For the compound `C[C@@H]1CN([C@H](C)CO)C(=O)c2cc(NC(=O)Nc3ccc4c(c3)OCO4)ccc2O[C@@H]1CN(C)Cc1ccc(C(F)(F)F)cc1`, the inhibition is 50.9%.

In the case of `Cc1ccc(S(=O)(=O)Nc2ccc3c(c2)C(=O)N([C@H](C)CO)C[C@H](C)[C@H](CN(C)Cc2ccccc2)OCCCC[C@@H](C)O3)cc1`, the inhibition was 45.3%.

For `C[C@H]1CN([C@@H](C)CO)C(=O)Cc2cc(NC(=O)Nc3ccc4c(c3)OCO4)ccc2O[C@H]1CN(C)CC1CC1`, the inhibition is 11.8%.

With `COc1ccc(NC(=O)C(=O)NCC(=O)Nc2cccc(C(F)(F)F)c2)cc1`, the inhibition was 14%.

Consider `C[C@@H]1CN([C@H](C)CO)C(=O)Cc2cc(NS(=O)(=O)c3ccc(Cl)cc3)ccc2O[C@@H]1CN(C)S(=O)(=O)c1ccc(Cl)cc1`, for which the inhibition is 19.9%.

In the case of `C[C@@H]1CN([C@H](C)CO)C(=O)c2cc(NC(=O)Nc3ccccc3)ccc2O[C@H]1CN(C)Cc1ccc(Cl)c(Cl)c1`, the inhibition was -8.23%.

As to `C[C@H](CO)N1C[C@H](C)[C@H](CN(C)S(=O)(=O)c2ccc(Cl)cc2)Oc2ccc(NC(=O)C3CCCCC3)cc2C1=O`, the inhibition was 7.26%.

As for `Cc1ccnc(NC(c2cccc(Br)c2)c2ccc3ccc(C)nc3c2O)c1` (stereo not given), the inhibition is 126% (active).

Regarding `Cc1noc(C)c1NC(=O)N(C)C[C@H]1Oc2ccc(NC(=O)Nc3ccc(C(F)(F)F)cc3)cc2CC(=O)N([C@@H](C)CO)C[C@@H]1C`, the inhibition is 8.18%.

`C[C@@H]1CN([C@H](C)CO)C(=O)c2cccc(NC(=O)NC3CCCCC3)c2O[C@@H]1CN(C)CC1CCCCC1`: the inhibition was -0.946%.

As to `C[C@H]1CN([C@@H](C)CO)C(=O)c2cc(NC(=O)Nc3ccc4c(c3)OCO4)ccc2O[C@@H]1CN(C)CC1CCCCC1`, the inhibition is 31.9%.

For the compound `Cc1ccc(S(=O)(=O)N(C)C[C@H]2Oc3ccc(NS(=O)(=O)c4ccccc4)cc3CC(=O)N([C@@H](C)CO)C[C@H]2C)cc1`, the inhibition is -0.416%.

On to `C[C@H]1CN([C@@H](C)CO)C(=O)Cc2cc(N(C)C)ccc2O[C@@H]1CN(C)Cc1ccc(-c2ccccc2)cc1`, for which the inhibition was 65.8%.

On to `C[C@H](CO)N1C[C@H](C)[C@H](CN(C)CC2CC2)Oc2ccc(NS(=O)(=O)c3ccccc3)cc2CC1=O`, for which the inhibition was 20.8%.

`CC(C)NC(=O)Nc1ccc2c(c1)C(=O)N([C@@H](C)CO)C[C@@H](C)[C@H](CN(C)Cc1ccc(-c3ccccc3)cc1)O2`: the inhibition was 36.3%.

Take `Cc1nc2ccccc2n1CC(O)COc1ccc(C2C=CCC2)cc1` (stereo not given): the inhibition is 85% (active).

As for `COc1ccc(CN(C)C[C@H]2Oc3c(NC(=O)c4cnccn4)cccc3C(=O)N([C@H](C)CO)C[C@@H]2C)cc1`, the inhibition was 5.98%.

Turning to `CC[C@]1(O)C[C@@H]2CN(CCc3c([nH]c4ccccc34)[C@@](C(=O)OC)(c3cc4c(cc3OC)N(C)[C@H]3[C@@](O)(C(=O)OC)[C@H](OC(C)=O)[C@]5(CC)C=CCN6CC[C@]43[C@@H]65)C2)C1`, the inhibition is 112% (active).

Consider `C[C@@H]1CN([C@@H](C)CO)C(=O)c2cc(NC(=O)Nc3cccc4ccccc34)ccc2O[C@@H]1CN(C)Cc1ccc(-c2ccccc2)cc1`, for which the inhibition was 109% (active).

Consider `COc1ccc(C)c(Cn2c(-c3nonc3N)nc3ccccc32)c1`, for which the inhibition was 112% (active).
